From PubChem BioAssay (NCATS) come the findings set out here.

The structures appear in SMILES notation. Inconclusive results are not listed. A call without a number means that no potency is given here. The source made the active and inactive calls. The call rests on the fitted dose curve; in most records, active means well fitted cell-killing curve with a large enough effect; inconclusive means small, poorly fitted or top-dose-only effect, or effect the other way; inactive means no such curve, though single readings can be large or run the other way.
Potency means the concentration at half of the fitted maximal effect.

This assay in a line: qHTS for Antimalaria activity screened against the NCATS CANVASS Library (AID 1347380). Further: nearly all actives have a fitted effect of over 40% in size. The settings on record: P. falciparum Dd2 growth, SYBR Green fluorescence, 72 h; series mostly up to 28.7 µM. From the text: Natural products and their derivatives continue to be wellsprings of nascent therapeutic potential. However, many laboratories have limited resources for biological evaluation, leaving their previously isolated or synthesized compounds largely or completely untested. To address this issue, the Canvass library of natural products was assembled (https://tripod.nih.gov/canvass), in collaboration with academic and industry researchers, for quantitative high-throughput screening (qHTS) across a diverse set of cell-based and biochemical assays. The pure (>85% purity by liquid chromatography/mass spectrometry [LC/MS]) Canvass library of 346 natural products were submitted by 45 academic laboratories and companies around the world. We collected pure natural products to circumvent deconvolution and structure elucidation due to time and resource limitations. The library was formatted into 1536-well plates and evaluated in 50 qHTS (in an 11-pnt concentration series) bioassays with broad scope of disease-relevant mechanisms. The resulting data set from 50 different assays was then systematically analyzed to identify overall trends and specific natural products with interesting biological activities. Reported herein are the results of each individual qHTS and their corresponding assay protocol. The proliferation assay assesses the ability of compounds to inhibit the proliferation and/or have cytotoxic effects (72 hr) against the asexual erythrocytic growth of Plasmodium falciparum Dd2, as determined by a SYBRGreen fluorescence assay. National Center for Advancing Translational Sciences (NCATS), Rockville, MD National Institute of Health (NIH), Bethesda, Maryland
Malaria-screen protocol: Assay adopted from Plouffe et al. 2008 PNAS 105: 9059; PMID: 18579783. 1. In a biosafety cabinet, 3 uL of complete Malaria Growth Media (1x RPMI 1640 with L-glutamine + 5.5 g/L Albumax II + 367 uM Hypoxanthine + 25 mM HEPES + 0.25% Sodium Bicarbonate + 35 uM Gentamicin sulfate) was dispensed into a 1536-well black clear Cyclo-Olefin Polymer plate (Aurora Microplates) using a Multidrop Combi (Thermo Fisher Scientific Inc.). 2. 23 nL of compounds (in DMSO solution) were pin transferred into the assay plates using the Kalypsis pin-tool equipped with a 1536 well pin heads. Dihydroartemisinin (working concentration 29 uM) was used as a control and pin transferred (23 nL) at a titration series, final concentration 56 pM - 1.84 uM. 3. In a biosafety cabinet, five microliter of Malaria-infected RBCs: hematocrit 4% (final concentration of 2.5%), 0.3% parasitemia was added to the assay plates using the Multidrop Combi (Thermo Fisher Scientific Inc.). 4. The assay plates were incubated for 72 hours at 37C, 5% O2, 5% CO2, 90%N2, 95% humidity. 5. In the biosafety cabinet, 2 uL of Lysis buffer (20 mM Tris-HCl + 10 mM EDTA + 0.16% saponin + 1.6% Triton-X + 10x SYBR Green) was added to the assay plates using the Multidrop Combi followed by a 25 sec shake immediately after dispensing. 6. The assay plates we incubated further for 18 hours at 37C, 5%O2, 5% CO2, 90%N2, 95% humidity. 7. The fluorescence signal was read using the EnVision (PerkinElmer) plate reader (bottom read) using a 485/14 nm excitation and 535/25 nm emission filters.
`C/C=C1/CN2CC[C@]34C(=Nc5ccccc53)[C@@H]2C[C@@H]1[C@H]4C(=O)OC`: the Potency result is “inactive”.
The value for `CO[C@H](c1ccccc1)[C@H]1NC(=O)C(C)NC(=O)C(C[C@@H](C)CO)N(C)C(=O)[C@@H](C(O)c2cn(C(C)(C)C3CO3)c3ccccc23)NC(=O)C(C(C)C=C(C)C)NC(=O)C(CC(C)C)N(C)C(=O)C(C(C)C)NC1=O` (stereo not given in full) was 292 nM (active).
The value for `CO[C@@H](/C=C/CC/C=C/C(=O)O)[C@@H](O)[C@H](C)/C=C(\C)[C@@H](O)[C@H](C)C(=O)CCCC1CC(=O)NC(=O)C1` was “inactive”.
Take `O=C(c1ccccc1O)c1[nH]c(Cl)c(Cl)c1-n1c(C(=O)c2ccccc2O)cc(Cl)c1Cl`: the Potency is 472 nM (active).
The value for `CN(C)Cc1c[nH]c2ccccc12` was “inactive”; that for `CC[C@@H]1CN2CC[C@@]3(O)C(=Nc4cccc(OC)c43)[C@@H]2C[C@@H]1/C(=C\OC)C(=O)OC` was 14900 nM (active).
The value for `CCC(=O)CCCCC[C@@H]1NC(=O)[C@H]2CCCCN2C(=O)[C@H]([C@@H](C)CC)NC(=O)[C@H](Cc2cn(OC)c3ccccc23)NC1=O` was 33.4 nM (active); that for `CCC[C@H]1CC[C@H]2[C@H](C)CCC[C@H]2N1` was “inactive”; that for `C[C@]12CC(O)C3[C@@H](CCC4C[C@@H](O)CC[C@@]43CO)[C@@]1(O)CCC2C1=CC(=O)OC1` (stereo not given in full) was “inactive”.
For the compound `c1ccc2c3c([nH]c2c1)CNCC3`, the Potency entry was “inactive”.
The value for `CN1C(=O)[C@]23CC4C(C)(C)[C@@]5(C[C@@]41CN2CC[C@@]3(C)O)C(=O)Nc1c5ccc2c1OC=CC(C)(C)O2` (stereo not given in full) was “inactive”.
The value for `COc1ccc(C23Oc4cc(OC)cc(OC)c4[C@](O)([C@H](c4ccccc4)C2C(=O)NCCCCNC(=O)c2ccccc2)[C@@H]3O)cc1` (stereo not given in full) was “inactive”; that for `CC(=O)N[C@H]1CCN2CCC[C@H]12` was “inactive”; that for `C[C@@H]1CC[C@@H](c2ccoc2)N2C[C@@]3(CC[C@@H]12)CS[C@@]1(CC[C@H]2[C@H](C)CC[C@@H](c4ccoc4)N2[C@@H]1O)C3` was 1880 nM (active).
The value for `NCCc1ccccc1` was “inactive”; that for `C=C1[C@@H](C)[C@H]2[C@H](Cc3ccccc3)NC(=O)[C@]23OC(=O)/C=C/[C@H](O)CCC[C@@H](C)C/C=C/[C@H]3[C@@H]1O` was 4200 nM (active); that for `CCN1C[C@]2(C)CC[C@H](O)[C@]34C1C(C[C@H]23)[C@@]12CC[C@H](CC14)[C@](O)(COC(=O)c1ccc(OC)c(OC)c1)[C@H]2O` (stereo not given in full) was “inactive”.
As for `CNCCc1c[nH]c2ccccc12`, the Potency result was “inactive”.
In the case of `CC[N@@+]1([O-])C[C@]2(C)CC[C@@H](O)[C@@]34C5C[C@H]6CC[C@@]5(C(C[C@H]23)C41)[C@H](O)[C@@]6(O)CO` (stereo not given in full), the Potency entry was “inactive”.
With `COc1ccc2c(c1)[nH]c1c(C)nccc12` the figure was 5.4 nM (active).
